Assay [1] in a line: stimulators of nuclear beta-catenin in C2C12, primary screen, imaging, WNT3A-conditioned medium, mouse C2C12, NPC library (AID 1117326; in the data active = nuclear beta-catenin stimulation mostly above about 4.2%, no sharp cut-off; inactive = mostly below about 10%; also: reference of the scale not given here). Particulars: stronger effect = higher value.
Assay [2] in a line: stimulators of insulin release from INS-1E, primary screen, cell-based, 5 mM glucose, NPC library (AID 1117329;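 active = compound raises insulin release from rat beta cells at 5 mM glucose, no numeric limit stated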; also: reference of the scale not given here). Particulars: rat INS-1E insulin secretion, at 10 µM, stronger effect = higher value.
Assay [3] is described as follows: growth inhibition of GSK3B-pretreated HCT116 cells – cell-based, CellTiter-Glo, 0.2 to 20 µM (AID 1117336). The note with it: HCT116 viability after GSK3B inhibitor, at 20 µM, stronger effect = higher value.
Assay [4] in a line: inhibition of endothelial tube formation, primary screen, imaging, VEGF stimulated, CD31 staining, tube area, NPC library (AID 1117340;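 active = compound that reduces growth-factor-driven endothelial tube area in a mixed cell culture, no cutoff stated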). The note with it: VEGF-stimulated ADSC/ECFC co-culture, at 10 µM, stronger effect = higher value.
Assay [5] is described as follows: glucagon-like peptide 1 release enhancers, primary assay, NCI-H716 cell line, NPC library (AID 1117341;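 active = compound raises GLP1 secretion from the human gut endocrine cells, with no numeric limit stated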; also: reference of the scale not given here). Particulars: NCI-H716 cells, at 10 µM, stronger effect = higher value.
Assay [6] can be described thus: HCT116 colon cancer cell growth inhibition, primary screen, CellTiter-Glo luminescence, NPC library (AID 1117342;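 active = compounds that lower survival of HCT116 colon cancer cells in the luminescence readout, no numeric limit stated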). The note with it: at 20 µM (top of the series).
A short description of assay [7]: CellTiter-Glo luminescent readout of SW480 viability loss, NPC library primary (AID 1117343;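 active = compounds that lower viability of the colon cancer cells in the luminescence readout, with no numeric limit stated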). Particulars: CellTiter-Glo luminescence; at 20 µM (top of the series).
Assay [8] in a line: decreased DLD-1 cellular survival, CellTiter-Glo luminescent readout, NPC compound collection, primary HTS (AID 1117346;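 active = compounds that lower survival of DLD-1 colon cancer cells in the luminescence readout, no cutoff given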). The note with it: DLD-1 viability, CellTiter-Glo luminescence; at 20 µM (top of the series).

Structures are written as SMILES. Active and inactive are the calls of the source.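 The calls were made as follows, unless noted: active = compounds lowering colon cancer cell viability after pretreatment blocking the GSK3B kinase; inactive = the rest.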

The source of these data is PubChem BioAssay.

In the case of `COc1ccc(C=CC(=O)O)cc1`, the nuclear beta-catenin stimulation in assay [1] (at 10 µM) is -1.4% (inactive); in assay [1] (stimulation, at 2 µM), 0%. The insulin secretion stimulation in assay [2] was 1% (inactive). The viability decrease in assay [3] was -39% (inactive). Further, the tube area decrease in assay [4] was 4.7% (inactive). The GLP1 secretion stimulation in assay [5] is -4.2% (inactive). Besides, in assay [6], the inhibition of viability is 2.2% (inactive). The results for the viability decrease (inhibition) in assay [7] and in assay [8] were -6.4% (inactive) and -5.9% (inactive), respectively.
For the molecule `COc1cc(S(N)(=O)=O)cc(C(=O)O)c1OC`, the nuclear beta-catenin stimulation in assay [1] (at 10 µM) was -0.6% (inactive); in assay [1] (stimulation, at 2 µM), 3.5%. Moreover, the insulin secretion stimulation in assay [2] was 1.2% (inactive). The viability decrease in assay [3] is 16.8% (inactive). Besides, the tube area decrease in assay [4] was -3.6% (active). Further, the GLP1 secretion stimulation in assay [5] is -1% (inactive). Further, the inhibition of viability in assay [6] was 23.4% (inactive). For the same molecule, the viability decrease (inhibition) in assay [7] is 18.9% (inactive); in assay [8], -9.9% (inactive).
As for `Cc1oc(-c2ccccc2)nc1CCC(=O)c1ccc(CC2SC(=O)NC2=O)cc1` (stereo not given), the nuclear beta-catenin stimulation was 3.2% (inactive) in assay [1] (at 10 µM) and -0.4% in assay [1] (stimulation, at 2 µM). The insulin secretion stimulation in assay [2] is 3.5% (inactive). In addition, the viability decrease in assay [3] is 97.3% (active). For the same molecule, the tube area decrease in assay [4] is 9.6% (inactive). Moreover, in assay [5], the GLP1 secretion stimulation is 12.7% (inactive). The inhibition of viability in assay [6] was 95.4% (active). Besides, the results for the viability decrease (inhibition) in assay [7] and in assay [8] were 120% (active) and 96.5% (active), respectively.
On to `O=C(O)Cn1c(=O)n(Cc2ccc(Br)cc2F)c(=O)c2ccc(Cl)cc21`, for which the nuclear beta-catenin stimulation in assay [1] (at 10 µM) was 1.1% (inactive); in assay [1] (stimulation, at 2 µM) it was -0.9%. In addition, the insulin secretion stimulation in assay [2] was 2.4% (inactive). For the same molecule, in assay [3], the viability decrease is 4.6% (inactive). In assay [4], the tube area decrease is 21.7% (inactive). The GLP1 secretion stimulation in assay [5] was -1.6% (inactive). The inhibition of viability in assay [6] was 5% (inactive). Also, the results for the viability decrease (inhibition) in assay [7] and in assay [8] were -2.1% (inactive) and -18.7% (inactive), respectively.
`N#CSCC(=O)O`: the nuclear beta-catenin stimulation is 0.3% (inactive) in assay [1] (at 10 µM) and 1% in assay [1] (stimulation, at 2 µM). The insulin secretion stimulation in assay [2] was 0.5% (inactive). For the same molecule, the viability decrease in assay [3] is -47.6% (inactive). Besides, in assay [4], the tube area decrease is 2.4% (inactive). Besides, the GLP1 secretion stimulation in assay [5] is -0.1% (inactive). Moreover, the inhibition of viability in assay [6] was -4.8% (inactive). Besides, the figures for the viability decrease (inhibition) in assay [7] and in assay [8] were -6.2% (inactive) and -5.4% (inactive), respectively.
Take `CCCN(CCc1cccs1)[C@H]1CCc2c(O)cccc2C1`: the nuclear beta-catenin stimulation in assay [1] (at 10 µM) is 0.6% (inactive); in assay [1] (stimulation, at 2 µM) it was -2.2%. Besides, in assay [2], the insulin secretion stimulation was 8.95% (inactive). Besides, the viability decrease in assay [3] was 48.4% (inactive). Also, the tube area decrease in assay [4] was 0.6% (inactive). In assay [5], the GLP1 secretion stimulation is 2.4% (inactive). Moreover, the inhibition of viability in assay [6] was 65.2% (active). In addition, the viability decrease (inhibition) was 30.3% (inactive) in assay [7] and 9.7% (inactive) in assay [8].
Consider `c1ccc2[nH]ccc2c1`, for which the nuclear beta-catenin stimulation in assay [1] (at 10 µM) was 0.4% (inactive); in assay [1] (stimulation, at 2 µM), 3%. Moreover, in assay [2], the insulin secretion stimulation was -2.8% (inactive). Also, the viability decrease in assay [3] is -4.45% (inactive). In addition, the tube area decrease in assay [4] is 10.7% (inactive). The GLP1 secretion stimulation in assay [5] is 1.9% (inactive). Moreover, the inhibition of viability in assay [6] was -34.9% (inactive). Also, the viability decrease (inhibition) in assay [7] is 23.7% (inactive); in assay [8] it was 6.25% (inactive).
Consider `O=C(Oc1ccccc1)c1ccccc1O`, for which the nuclear beta-catenin stimulation in assay [1] (at 10 µM) was -0.5% (inactive); in assay [1] (stimulation, at 2 µM), -1%. Besides, the insulin secretion stimulation in assay [2] is -1.5% (inactive). For the same molecule, the viability decrease in assay [3] was -4.35% (inactive). The tube area decrease in assay [4] is 14.3% (inactive). Moreover, the GLP1 secretion stimulation in assay [5] was -1.2% (inactive). In assay [6], the inhibition of viability is 9.1% (inactive). The viability decrease (inhibition) in assay [7] is 84.4% (active); in assay [8] it was 12.1% (inactive).
As for `N#CC1(c2ccc(F)cc2)CCC(=O)CC1`, the nuclear beta-catenin stimulation in assay [1] (at 10 µM) is -0.7% (inactive); in assay [1] (stimulation, at 2 µM), -2.1%. The insulin secretion stimulation in assay [2] was 2.2% (inactive). The viability decrease in assay [3] was 5.9% (inactive). For the same molecule, the tube area decrease in assay [4] was 0.9% (inactive). The GLP1 secretion stimulation in assay [5] is 1.7% (inactive). In addition, the inhibition of viability in assay [6] is 8.6% (inactive). The viability decrease (inhibition) in assay [7] is 3.1% (inactive); in assay [8] it was -1.9% (inactive).
Regarding `NC[C@H]1O[C@H](O[C@H]2[C@@H](O)[C@@H](O[C@H]3O[C@H](CO)[C@@H](O)[C@H](N)[C@@H]3O)[C@H](N)C[C@@H]2N)[C@H](N)C[C@H]1O`, the nuclear beta-catenin stimulation in assay [1] (at 10 µM) was 0.2% (inactive); in assay [1] (stimulation, at 2 µM), 1.4%. For the same molecule, in assay [2], the insulin secretion stimulation is -1.2% (inactive). For the same molecule, the viability decrease in assay [3] is -19.7% (inactive). The tube area decrease in assay [4] is -1.5% (inactive). Also, the GLP1 secretion stimulation in assay [5] is -0.3% (inactive). For the same molecule, the inhibition of viability in assay [6] was -0.2% (inactive). The results for the viability decrease (inhibition) in assay [7] and in assay [8] were 39.1% (inactive) and -15.9% (inactive), respectively.
Consider `O=C1C(c2[nH]c3ccccc3c2O)=Nc2ccccc21`, for which the nuclear beta-catenin stimulation in assay [1] (at 10 µM) is -0.7% (inactive); in assay [1] (stimulation, at 2 µM), 1.4%. The insulin secretion stimulation in assay [2] was 1.2% (inactive). Further, in assay [3], the viability decrease is 18.2% (inactive). In assay [4], the tube area decrease is 27.2% (inactive). Besides, in assay [5], the GLP1 secretion stimulation was 0.5% (inactive). The inhibition of viability in assay [6] was 16.9% (inactive). The viability decrease (inhibition) in assay [7] was 24.1% (inactive); in assay [8], 0.2% (inactive).
Turning to `CCCCCCCCCCCCCCCC(=O)OCC(COC(=O)CCCCCCCCCCCCCCC)OC(=O)CCCCCCCCCCCCCCC`, the nuclear beta-catenin stimulation in assay [1] (at 10 µM) was -0.4% (inactive); in assay [1] (stimulation, at 2 µM), -0.6%. In addition, the insulin secretion stimulation in assay [2] is 2.5% (inactive). Also, in assay [3], the viability decrease was -7.6% (inactive). For the same molecule, the tube area decrease in assay [4] is -17.9% (inactive). Also, the GLP1 secretion stimulation in assay [5] is -5.4% (inactive). The inhibition of viability in assay [6] was -1.3% (inactive). Besides, the viability decrease (inhibition) was 2.7% (inactive) in assay [7] and -6.5% (inactive) in assay [8].
Consider `CCOC(=O)[C@H](CCc1ccccc1)N[C@H]1CCCN2CCC[C@@H](C(=O)O)N2C1=O`, for which the nuclear beta-catenin stimulation was -0.5% (inactive) in assay [1] (at 10 µM) and 0.8% in assay [1] (stimulation, at 2 µM). For the same molecule, the insulin secretion stimulation in assay [2] was -0.4% (inactive). Also, the viability decrease in assay [3] is -16.7% (inactive). Also, the tube area decrease in assay [4] is -6.5% (inactive). The GLP1 secretion stimulation in assay [5] is 4.4% (inactive). The inhibition of viability in assay [6] was 4.2% (inactive). In addition, the viability decrease (inhibition) was 4.5% (active) in assay [7] and -2.1% (inactive) in assay [8].
`CN1C(CSCC(F)(F)F)Nc2cc(Cl)c(S(N)(=O)=O)cc2S1(=O)=O` (stereo not given): the nuclear beta-catenin stimulation in assay [1] (at 10 µM) was -0.4% (inactive); in assay [1] (stimulation, at 2 µM) it was -1.1%. For the same molecule, the insulin secretion stimulation in assay [2] was 6.7% (inactive). Moreover, the viability decrease in assay [3] is -2.8% (inactive). In addition, the tube area decrease in assay [4] is -10.7% (inactive). Besides, the GLP1 secretion stimulation in assay [5] is 1.3% (inactive). Moreover, in assay [6], the inhibition of viability was 30.1% (inactive). Besides, the values for the viability decrease (inhibition) in assay [7] and in assay [8] were -4.4% (inactive) and -7.1% (inactive), respectively.
`NC(=S)N/N=C/c1cccnc1`: the nuclear beta-catenin stimulation was 0.4% (inactive) in assay [1] (at 10 µM) and 0.5% in assay [1] (stimulation, at 2 µM). Further, the insulin secretion stimulation in assay [2] was -0.8% (inactive). For the same molecule, the viability decrease in assay [3] is 0.7% (inactive). The tube area decrease in assay [4] was -13.5% (inactive). For the same molecule, the GLP1 secretion stimulation in assay [5] was 1.9% (inactive). Moreover, the inhibition of viability in assay [6] was -8.9% (inactive). For the same molecule, the viability decrease (inhibition) in assay [7] was 38.7% (inactive); in assay [8], 1.65% (inactive).
